According to PubChem BioAssay (EPA / NIEHS):
Activity calls are given as the source filed them. How the source made its calls: active means hit-call score of the fitted dose curve at least 0.9, where 1 is the maximum; inactive means score below 0.9.

What was measured:
[1] = read-out: Cytochrome P450 (CYP1A1), CYP1A1 (gene 1543); test: LTEA_HepaRG_CYP1A1: Life Technologies and Expression Analysis (LTEA) Assay for Cytochrome P450 (CYP1A1) using HepaRG (AID 2283454); conditions: mRNA level, 48 h; actives raise or lower the signal
How it was run: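 Differentiated human HepaRG cells, after 48 h plating, exposed in duplicate for 48 h in serum-free induction medium to 8 half-log concentrations up to 100 uM in 0.5% DMSO. CYP1A1 mRNA by qRT-PCR, normalized to ACTB/GAPDH/POLR2A; bidirectional fit versus DMSO.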

[2] = read-out: CFLAR gene, CFLAR (gene 8837); test: LTEA_HepaRG_CFLAR: Life Technologies and Expression Analysis (LTEA) Assay for CFLAR gene using HepaRG (AID 2283455); conditions: mRNA level, 48 h; actives raise or lower the signal
How it was run: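 HepaRG cells were plated for 48 h, switched to serum-free induction medium, then exposed in duplicate for 48 h to 8 concentrations (top 100 uM, half-log steps, 0.5% DMSO). CFLAR mRNA was measured by qRT-PCR, normalized to ACTB, GAPDH and POLR2A.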

[3] = CEETOX_H295R_TESTO: CeeTox H295R High-throughput Steroidogenesis Assay for Testosterone (TESTO) (AID 2283457); conditions: actives raise or lower the signal
How it was run: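 H295R adrenal cells, passage ≤10, exposed to chemicals for 48 h. Testosterone in medium measured by MTBE extraction and HPLC-MS/MS against a 7-point standard curve. Bidirectional fit versus DMSO; MTT viability checked in the same wells.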

[4] = read-out: growth arrest and DNA damage 45 (GADD45A), GADD45A (gene 1647); test: LTEA_HepaRG_GADD45A: Life Technologies and Expression Analysis (LTEA) Assay for growth arrest and DNA damage 45 (GADD45A) using HepaRG (AID 2283458); conditions: mRNA level, 48 h; actives raise or lower the signal
How it was run: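 Human HepaRG liver cells are treated in duplicate for 48 h with chemicals in 0.5% DMSO, highest concentration 100 uM. Expression is read by qRT-PCR and analyzed in both directions against vehicle.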

[5] = read-out: Forkhead box O3 (FOXO3), FOXO3 (gene 2309); test: LTEA_HepaRG_FOXO3: Life Technologies and Expression Analysis (LTEA) Assay for Forkhead box O3 (FOXO3) using HepaRG (AID 2283459); conditions: mRNA level, 48 h; actives raise or lower the signal
How it was run: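 Differentiated human HepaRG cells in serum-free induction medium were exposed in duplicate for 48 h to eight half-log concentrations up to 100 uM in 0.5% DMSO. FOXO3 mRNA was quantified by qRT-PCR, normalized to ACTB, GAPDH and POLR2A, with bidirectional fitting versus DMSO.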

[6] = read-out: ABC Transporter (ABCB1), ABCB1 (gene 5243); test: LTEA_HepaRG_ABCB1: Life Technologies and Expression Analysis (LTEA) Assay for ABC Transporter (ABCB1) using HepaRG (AID 2283460); conditions: mRNA level, 48 h; actives raise or lower the signal
How it was run: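 Differentiated human HepaRG cells, plated 48 h then switched to serum-free induction medium, were exposed in duplicate to eight half-log concentrations up to 100 uM in 0.5% DMSO for 48 h. ABCB1 mRNA was measured by TaqMan qRT-PCR, normalized to ACTB/GAPDH/POLR2A.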

[7] = read-out: growth arrest and DNA damage 45 (GADD45B), GADD45B (gene 4616); test: LTEA_HepaRG_GADD45B: Life Technologies and Expression Analysis (LTEA) Assay for growth arrest and DNA damage 45 (GADD45B) using HepaRG (AID 2283461); conditions: mRNA level, 48 h; actives raise or lower the signal
How it was run: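 Differentiated human HepaRG cells in serum-free induction medium exposed 48 h in duplicate to eight concentrations, top 100 uM, half-log steps, 0.5% DMSO. GADD45B mRNA by TaqMan qRT-PCR, normalized to ACTB, GAPDH, POLR2A; bidirectional fit versus DMSO.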

[8] = read-out: ABC Transporter (ABCC3), ABCC3 (gene 8714); test: LTEA_HepaRG_ABCC3: Life Technologies and Expression Analysis (LTEA) Assay for ABC Transporter (ABCC3) using HepaRG (AID 2283462); conditions: mRNA level, 48 h; actives raise or lower the signal
How it was run: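 Differentiated human HepaRG cells exposed 48 h in serum-free induction medium, 0.5% DMSO vehicle, 8-point half-log series to 100 uM in duplicate. ABCC3 mRNA by qRT-PCR, normalised to ACTB, GAPDH, POLR2A; bidirectional fit vs DMSO.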

[9] = read-out: ABC Transporter (ABCB11), ABCB11 (gene 8647); test: LTEA_HepaRG_ABCB11: Life Technologies and Expression Analysis (LTEA) Assay for ABC Transporter (ABCB11) using HepaRG (AID 2283463); conditions: mRNA level, 48 h; actives raise or lower the signal
How it was run: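 Differentiated human HepaRG cells were exposed for 48 h in serum-free induction medium to eight half-log concentrations up to 100 uM in 0.5% DMSO. ABCB11 mRNA was quantified by qRT-PCR, normalized to ACTB, GAPDH and POLR2A, and fitted bidirectionally versus DMSO.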

[10] = read-out: ABC Transporter (ABCC2), ABCC2 (gene 1244); test: LTEA_HepaRG_ABCC2: Life Technologies and Expression Analysis (LTEA) Assay for ABC Transporter (ABCC2) using HepaRG (AID 2283464); conditions: mRNA level, 48 h; actives raise or lower the signal
How it was run: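 Differentiated HepaRG cells in serum-free induction medium exposed 48 h to eight half-log concentrations up to 100 uM, 0.5% DMSO, in duplicate. ABCC2 mRNA measured by qRT-PCR (TaqMan, Fluidigm), normalized to ACTB, GAPDH and POLR2A. Fitted in both directions against DMSO.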

[11] = read-out: Broad substrate specificity ATP-binding cassette transporter ABCG2 (Homo sapiens) (UniProt Q9UNQ0); test: LTEA_HepaRG_ABCG2: Life Technologies and Expression Analysis (LTEA) Assay for ABC Transporter (ABCG2) using HepaRG (AID 2283465); conditions: mRNA level, 48 h; actives raise or lower the signal
How it was run: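 Differentiated HepaRG cells in serum-free induction medium were exposed for 48 h, in duplicate, to eight half-log concentrations up to 100 uM in 0.5% DMSO. ABCG2 mRNA was measured by TaqMan qRT-PCR, normalized to ACTB, GAPDH and POLR2A, and fitted bidirectionally versus DMSO.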

[12] = read-out: Peroxisomal acyl-coenzyme A oxidase 1 (ACOX1) gene, ACOX1 (gene 51); test: LTEA_HepaRG_ACOX1: Life Technologies and Expression Analysis (LTEA) Assay for Peroxisomal acyl-coenzyme A oxidase 1 (ACOX1) gene using HepaRG (AID 2283467); conditions: mRNA level, 48 h; actives raise or lower the signal
How it was run: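 Differentiated human HepaRG cells were exposed in duplicate for 48 h in serum-free induction medium to eight half-log concentrations up to 100 uM in 0.5% DMSO. ACOX1 mRNA was then quantified by TaqMan qRT-PCR, normalized to ACTB, GAPDH and POLR2A.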

[13] = read-out: Alkaline Phosphatase, Placental (ALPP) gene, ALPP (gene 250); test: LTEA_HepaRG_ALPP: Life Technologies and Expression Analysis (LTEA) Assay for Alkaline Phosphatase, Placental (ALPP) gene using HepaRG (AID 2283468); conditions: mRNA level, 48 h; actives raise or lower the signal
How it was run: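 HepaRG cells plated 48 h, then exposed in duplicate for 48 h in serum-free induction medium to 8-point half-log series from 100 uM in 0.5% DMSO. ALPP mRNA by TaqMan qRT-PCR, normalized to ACTB/GAPDH/POLR2A; bidirectional fit versus DMSO.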

[14] = read-out: Bcl-2 (BAD) gene, BAD (gene 572); test: LTEA_HepaRG_BAD: Life Technologies and Expression Analysis (LTEA) Assay for Bcl-2 (BAD) gene using HepaRG (AID 2283469); conditions: mRNA level, 48 h; actives raise or lower the signal
How it was run: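 Differentiated human HepaRG cells in serum-free induction medium were exposed in duplicate for 48 h to eight concentrations (top 100 uM, half-log steps, 0.5% DMSO). BAD mRNA was quantified by qRT-PCR normalised to ACTB, GAPDH and POLR2A, with bidirectional fitting versus DMSO.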

[15] = read-out: Bcl-2 (BAX) gene, BAX (gene 581); test: LTEA_HepaRG_BAX: Life Technologies and Expression Analysis (LTEA) Assay for Bcl-2 (BAX) gene using HepaRG (AID 2283470); conditions: mRNA level, 48 h; actives raise or lower the signal
How it was run: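 Concentration-response endpoint fitted in both directions relative to 0.5% DMSO vehicle. Human HepaRG cultures receive test chemicals for 48 h at up to 100 uM; BAX mRNA is quantified by qRT-PCR against housekeeping genes.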

[16] = read-out: adenosine kinase (ADK) gene, ADK (gene 132); test: LTEA_HepaRG_ADK: Life Technologies and Expression Analysis (LTEA) Assay for adenosine kinase (ADK) gene using HepaRG (AID 2283471); conditions: mRNA level, 48 h; actives raise or lower the signal
How it was run: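 ADK expression quantified by qRT-PCR, normalised to three housekeeping genes, after 48 h exposure of HepaRG cells to eight concentrations (top 100 uM, half-log steps, duplicate, 0.5% DMSO). Up- or down-regulation fitted relative to vehicle.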

[17] = read-out: Alpha-fetoprotein (AFP) gene, AFP (gene 174); test: LTEA_HepaRG_AFP: Life Technologies and Expression Analysis (LTEA) Assay for Alpha-fetoprotein (AFP) gene using HepaRG (AID 2283472); conditions: mRNA level, 48 h; actives raise or lower the signal
How it was run: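 After a 48 h plating period, cells are moved to serum-free induction medium and dosed in duplicate (100 uM maximum, half-log dilutions, 0.5% DMSO) for another 48 h. Total RNA goes to TaqMan qRT-PCR; AFP signal is housekeeping-normalized.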

BCL2L11 (gene 10018) = test: LTEA_HepaRG_BCL2L11: Life Technologies and Expression Analysis (LTEA) Assay for Bcl-2 (BCL2L11) gene using HepaRG (AID 2283473); conditions: mRNA level, 48 h; actives raise or lower the signal
How it was run: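 Differentiated human HepaRG cells were exposed 48 h in serum-free induction medium to eight half-log concentrations up to 100 uM in 0.5% DMSO, in duplicate. BCL2L11 mRNA was quantified by TaqMan qRT-PCR, normalized to ACTB, GAPDH and POLR2A; induction or repression fitted versus DMSO.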

[18] = read-out: ATP-citrate lyase (ACLY), ACLY (gene 47); test: LTEA_HepaRG_ACLY: Life Technologies and Expression Analysis (LTEA) Assay for ATP-citrate lyase (ACLY) using HepaRG (AID 2283466); conditions: mRNA level, 48 h; actives raise or lower the signal
How it was run: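 Differentiated human HepaRG cells in serum-free induction medium exposed 48 h, in duplicate, to eight half-log concentrations from 100 uM top in 0.5% DMSO; ACLY mRNA measured by qRT-PCR, normalized to ACTB, GAPDH, POLR2A, fitted bidirectionally versus DMSO.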

Measured: AC50

Chain of Broad substrate specificity ATP-binding cassette transporter ABCG2 (Homo sapiens) (Q9UNQ0 whole entry, looked up): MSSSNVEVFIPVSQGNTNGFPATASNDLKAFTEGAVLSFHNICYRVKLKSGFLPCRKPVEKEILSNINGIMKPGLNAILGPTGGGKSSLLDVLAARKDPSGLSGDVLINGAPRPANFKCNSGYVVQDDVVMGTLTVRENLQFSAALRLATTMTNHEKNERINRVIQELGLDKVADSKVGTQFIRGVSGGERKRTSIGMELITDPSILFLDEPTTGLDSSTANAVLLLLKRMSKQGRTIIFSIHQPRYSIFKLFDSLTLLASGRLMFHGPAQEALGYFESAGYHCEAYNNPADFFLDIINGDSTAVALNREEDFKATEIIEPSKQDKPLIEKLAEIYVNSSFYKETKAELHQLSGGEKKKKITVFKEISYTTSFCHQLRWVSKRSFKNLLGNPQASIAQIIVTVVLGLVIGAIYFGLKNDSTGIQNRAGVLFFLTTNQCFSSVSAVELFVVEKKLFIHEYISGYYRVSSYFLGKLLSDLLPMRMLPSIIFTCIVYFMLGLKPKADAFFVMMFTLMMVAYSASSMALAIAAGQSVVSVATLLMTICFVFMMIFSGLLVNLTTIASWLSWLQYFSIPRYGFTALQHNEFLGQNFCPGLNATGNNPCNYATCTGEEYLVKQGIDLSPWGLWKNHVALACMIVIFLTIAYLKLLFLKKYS

CC(C)Oc1cc(-n2nc(C(C)(C)C)oc2=O)c(Cl)cc1Cl
active: [1] 13.2 µM | [6] 1.25 µM | [7] 4.73 µM | [9] 58.8 µM | [10] 2.52 µM | [11] 26 µM | [12] 19.8 µM | [13] 69.8 µM | [17] 47.2 µM
inactive: [2] | [3] | [4] | [5] | [8] | [14] | [15] | [16] | BCL2L11 (gene 10018)

CC(C)(C)c1ccc(CSc2cnn(C(C)(C)C)c(=O)c2Cl)cc1
inactive: [2] | [7] | [8] | [12] | [14] | [16]
active: [1] 14.2 µM | [4] 1.99 µM | [6] 4.66 µM | [9] 2.21 µM | [10] 9.03 µM | [11] 2.89 µM | [13] 1.08 µM | [15] 6.27 µM | [17] 2.47 µM | BCL2L11 (gene 10018) 1.93 µM

COC(=O)C(C)Oc1ccc(Oc2ccc(Cl)cc2Cl)cc1 (stereo unspecified)
active: [1] 38.3 µM | [9] 45.7 µM | [12] 21.7 µM | [17] 79.6 µM
not listed: [3] | [5]
inactive: all other assays above
